CHX counter – counter-screen hit for Shiga toxin inhibitors, cycloheximide. cell reporter, cycloheximide protein synthesis inhibition counterscreen. max response, %. 300,000 compounds, 12% hits. AID 2314; in the data active means max response mostly above about 13%, no sharp cut-off; inactive means mostly below about 14%; further: read at 38.3 µM for the half of the compounds with a filed dose
Lassa entry inh – blocks Lassa virus binding to or entry into cells; Lassa virus pseudotype entry inhibition, cell reporter; Potency, µM (titrated, usually from 37.9 µM), actives largely listed as inhibitors; 300,000 compounds, 1.2% hits; AID 540256; calls by dose curve; tested in HEK293 cells; further: nearly all actives have a fitted effect of over 50% in size
Pf growth 96h – P. falciparum growth inhibition at 96 hours. Potency, µM (titrated, usually from 28.7 µM), most hits filed as inhibitors. P. falciparum luciferase reporter growth, 96 h. 320,000 compounds, 6.9% hits
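Luminescence readout: decreased luciferase signal marks inhibited growth of reporter-expressing P. falciparum in infected red cells (2% hematocrit, 0.05% parasitemia final), exposed to compound two generations (96 h, 37 C, 5% CO2).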
Shiga toxin inh – Shiga toxin inhibition. Vero cells, Shiga toxin protein synthesis inhibition reporter. inhibition, % at 38.7 µM. 290,000 compounds, 9.2% hits; in the data active means inhibition mostly above about 28%, no sharp cut-off; inactive means mostly below about 43%
Marburg entry inh – Marburg virus entry inhibition; Potency, µM (highest dose often 37.8 µM), actives largely listed as inhibitors; 300,000 compounds, 1.8% hits; Marburg virus pseudotyped entry inhibition, cell reporter; calls by dose curve; tested in HEK293 cells
Pf growth 48h – inhibits P. falciparum growth in the first generation, 48 h; P. falciparum luciferase growth in erythrocytes, 48 h; Potency, µM (highest dose often 28.7 µM), most hits filed as inhibitors; 310,000 compounds, 5.9% hits
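Firefly luciferase activity from engineered P. falciparum reports growth; inhibitors lower the luminescent signal. Cultures contained 2% hematocrit erythrocytes at 0.1% final parasitemia.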
Each line names hits and unclear results; the compound was inactive in the other large screens; ! = not confirmed by another sample. A selection: hits, their analogues and other compounds. The true share with any hit is near 19%. Unless noted, the call rests on the fitted dose curve; in most records, active means well fitted inhibition curve with a large enough effect; inconclusive means small, poorly fitted or top-dose-only effect, or another doubt; inactive means no such curve, though single readings can be large or run the other way.

CCOC(=O)N1CCN(C/C(C)=C/c2ccccc2)CC1	none
Cc1nc(NC(=O)c2ccccc2O)sc1C	CHX counter 18.4 (no result: Lassa entry inh, Marburg entry inh, Pf growth 48h)
O=C(Nc1ccc(Nc2ccccc2)cc1)c1ccc(F)cc1	CHX counter 36, Shiga toxin inh 33, Pf growth 48h inconclusive (no result: Lassa entry inh, Marburg entry inh)
CCC(=O)Nc1ccc(NC(=O)C23CC4CC(CC(C4)C2)C3)cn1	Pf growth 96h inconclusive (no result: Lassa entry inh)
Clc1ccc2c(N3CCOCC3)ccnc2c1	none (no result: Shiga toxin inh)
COc1ccc(S(=O)(=O)Nc2cc(-c3cn4ccc(C)cc4n3)ccc2C)cc1OC	none (no result: CHX counter, Pf growth 96h, Shiga toxin inh, Pf growth 48h)
Cc1cc(N2CCC3(CC2)OCCO3)n2nc(C)c(-c3ccc(Cl)cc3)c2n1	none (no result: CHX counter, Lassa entry inh, Pf growth 96h, Shiga toxin inh, Pf growth 48h)
Cc1nc2ccccc2n1CCc1nc2c3ccccc3nc(SCC(=O)Nc3ccc(Br)cc3F)n2n1	none (no result: CHX counter, Pf growth 96h, Shiga toxin inh, Marburg entry inh, Pf growth 48h)
COc1ccc(/C=N/N2CCOCC2)cc1COc1ccc(Cl)cc1	none
CN(C)CCC(=O)c1cccc(Br)c1	none (no result: Lassa entry inh, Marburg entry inh)
CCN(CC)S(=O)(=O)c1cc(NC(=O)c2n[nH]c(=O)c3ccccc23)ccc1C	CHX counter 21.1, Pf growth 96h inconclusive (no result: Lassa entry inh, Marburg entry inh)
Cc1cccc(OCc2nnc(SCC(=O)N3c4ccccc4CCc4ccccc43)o2)c1	Lassa entry inh inconclusive, Pf growth 96h inconclusive, Marburg entry inh inconclusive, Pf growth 48h 10.4µM
O=C(NCc1ccc(F)cc1)C1CCCN1C(=O)Nc1ccc(Cl)cc1 (configuration not stated)	none (no result: Lassa entry inh, Marburg entry inh)
O=C(Nc1ccc(-c2noc(COc3ccccc3Cl)n2)cc1)c1ccco1	CHX counter 41.5, Lassa entry inh inconclusive, Shiga toxin inh active, Marburg entry inh inconclusive, Pf growth 48h inconclusive
O=C(Nc1ccc2oc(=O)ccc2c1)c1ccco1	CHX counter 22, Shiga toxin inh 31
NNc1nc(Nc2ccccc2)nc(Nc2ccccc2)n1	Shiga toxin inh 36, Pf growth 48h 8.3µM
COCCN(Cc1ccccc1)C(=O)c1cc(-c2ccc(OC)c(OC)c2)nc2ccccc12	Lassa entry inh inconclusive, Pf growth 96h inconclusive, Marburg entry inh inconclusive, Pf growth 48h 9.28µM
CCOc1ccc(/C=N/NC(=O)c2ccccc2O)cc1CN1CC2CC(C1)c1cccc(=O)n1C2 (configuration not stated)	Pf growth 96h 13.1µM, Pf growth 48h inconclusive (no result: CHX counter, Lassa entry inh, Shiga toxin inh)
Cc1ccc(S(=O)(=O)Nc2ccc(-c3cn4ccc(C)cc4n3)cc2)cc1	Pf growth 48h 1.7µM (no result: Lassa entry inh, Marburg entry inh)
O=C(NC(=S)Nc1ccc(-c2ccccc2)cc1)c1ccccc1	Marburg entry inh inconclusive (no result: CHX counter, Pf growth 96h, Shiga toxin inh, Pf growth 48h)
COc1ccc2oc(=N)c(-c3nnc4n3CCCCC4)cc2c1	none (no result: Pf growth 96h)
O=C(Cn1cc2c(n1)CCCC2)NCCCN1CCN(C2CCCCC2)CC1	none (no result: Lassa entry inh, Marburg entry inh)
OC1=C(O)c2nc3cc(F)ccc3nc21	none (no result: Lassa entry inh, Marburg entry inh)
O=C(O)C1CC1C(=O)Nc1cc(F)ccc1F (configuration not stated)	none
CN(C)c1ccc(/C=C(\C#N)c2nc3ccccc3c(=O)[nH]2)cc1	none (no result: CHX counter, Pf growth 96h, Shiga toxin inh, Marburg entry inh, Pf growth 48h)
Cc1ccc(N2CC(NC(=O)C(=O)c3c(C)[nH]c4ccccc34)CC2=O)cc1 (configuration not stated)	Lassa entry inh inconclusive (no result: CHX counter, Shiga toxin inh)
COc1ccccc1NC(=O)Cn1cnc2sc(C(=O)Nc3cc(OC)c(OC)c(OC)c3)c(C)c2c1=O	Pf growth 48h inconclusive (no result: Lassa entry inh, Marburg entry inh)
Cc1nc(NC(=O)CCc2ccccc2)sc1C	CHX counter 40.4, Lassa entry inh inconclusive, Pf growth 96h inconclusive, Shiga toxin inh 68.0, Marburg entry inh inconclusive
Cc1ccc(NC(=O)Nc2cnccn2)cc1	CHX counter 63, Shiga toxin inh 72, Marburg entry inh inconclusive
COc1ccc(NC(=O)c2cc(C)no2)cc1	CHX counter 36, Shiga toxin inh 72 (no result: Lassa entry inh, Marburg entry inh)
Cc1ccc(Cn2nnc(C(=O)Nc3cc(C)ccc3C)c2N)cc1	Pf growth 48h inconclusive
Cc1ccc(NC(=O)COC(=O)C(NS(=O)(=O)c2ccc(Cl)cc2)C(C)O)c(Br)c1 (configuration not stated)	Pf growth 96h inconclusive
CC1=C(C(=O)OCc2ccccc2)C(c2ccc3ccccc3c2)NC(=O)N1CCCC(=O)O (configuration not stated)	none (no result: Lassa entry inh, Marburg entry inh)
Nc1cc[n+](CC(=O)c2ccccc2)cc1	Pf growth 48h inconclusive (no result: Lassa entry inh, Marburg entry inh)
O=C(CN1CCc2ccccc2C1)Nc1cc(S(=O)(=O)N2CCOCC2)ccc1N1CCCC1	Pf growth 96h inconclusive, Marburg entry inh inconclusive, Pf growth 48h inconclusive
CCCCC[C@H]1CN(CCCC)C(=O)[C@@H]1CC(=O)NCc1ccccc1	none (no result: Lassa entry inh, Marburg entry inh)
CCN(CC)S(=O)(=O)c1cc(NC(=O)c2cc(-c3ccccn3)nc3ccccc23)ccc1C	Pf growth 96h inconclusive, Pf growth 48h 9.28µM (no result: Lassa entry inh, Marburg entry inh)
Cc1ccc(NC(=O)Nc2cnccn2)cc1C	CHX counter 28, Pf growth 96h inconclusive, Shiga toxin inh 96, Marburg entry inh inconclusive
Cc1nc(NC(=O)c2ccccc2)sc1C	CHX counter 26.6 (no result: Lassa entry inh, Shiga toxin inh, Marburg entry inh)
c1ccc(Nc2ccnc(Nc3ccccc3)n2)cc1	CHX counter 53, Shiga toxin inh 100, Marburg entry inh inconclusive
Cc1nn(Cc2ccc(C(=O)N/N=C/c3ccncc3)o2)c(C)c1Cl	Lassa entry inh inconclusive, Pf growth 96h inconclusive, Pf growth 48h inconclusive
Cc1cccc(-n2c(C)nc3ccccc3c2=O)n1	Pf growth 96h 5.22µM
CCc1cc2c(=O)n(C(C)C(=O)OC3CCCCC3)cnc2s1 (configuration not stated)	CHX counter 41, Lassa entry inh inconclusive, Shiga toxin inh 37, Marburg entry inh inconclusive
O=C(CCC(=O)N1CCOc2ccc(Cl)cc21)NCCCN1CCC(Cc2ccccc2)CC1	Pf growth 96h inconclusive, Pf growth 48h inconclusive (no result: Lassa entry inh, Marburg entry inh)
NNc1ccccc1	CHX counter 14! (no result: Lassa entry inh, Marburg entry inh)
CCOC(=O)C1=NNC(C(=O)c2ccc(C)cc2)C1c1ccc(OC)cc1 (configuration not stated)	Marburg entry inh inconclusive, Pf growth 48h 12µM (no result: Pf growth 96h)
Cc1ccc(NC(=O)C2CCCN(c3nccc(C)n3)C2)c(C)c1 (configuration not stated)	none
O=C(CNC(=O)c1ccncc1)N/N=C/c1cccc([N+](=O)[O-])c1	Pf growth 96h inconclusive
COC(=O)c1cccc(C23CC4(C2)[C@H](CN(Cc2ccc(-c5ccccc5)cc2)[C@@H]4c2ccccc2)C3c2ccccc2)c1 (some centres not stated)	Pf growth 96h 1.65µM, Pf growth 48h 11.7µM (no result: Lassa entry inh, Marburg entry inh)
Cc1ccccc1C(=O)Nc1cccc(NC(=O)c2ccc(F)cc2)c1	Pf growth 96h 10µM, Marburg entry inh inconclusive
O=C1/C(=C\c2ccccc2)C2OCC=C3CN4CCC56c7ccccc7N1C5C2C3CC46 (configuration not stated)	Pf growth 96h 2.62µM, Pf growth 48h 2.33µM (no result: Lassa entry inh, Marburg entry inh)
Nc1nn2c(-c3ccccc3)cc(=O)[nH]c2c1N=Nc1ccc(O)cc1	Lassa entry inh inconclusive, Pf growth 96h inconclusive, Marburg entry inh inconclusive
Cc1nc(NC(=S)NC(=O)c2ccccc2)sc1C	CHX counter 38.9, Shiga toxin inh 69.0 (no result: Lassa entry inh)
CCCn1c(SCCC(=O)O)nc2ccccc21	Marburg entry inh inconclusive
O=C(NC(=S)Nc1ccc2c(c1)C(=O)c1ccccc1C2=O)c1ccc(F)cc1	CHX counter 72, Lassa entry inh inconclusive, Shiga toxin inh 103

From PubChem BioAssay
